In all, about 370,000 compounds went through this assay and about 4,800 (1.3%) were called active. The list comes from a sample in which actives are over-represented; it also holds similar structures and randomly drawn compounds. Values without a mark were called inactive.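 How the source made its calls: active means inhibition above about 21% made by adding two undisclosed values (limit read from the data); inactive means the rest.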
Target: Protein arginine N-methyltransferase 1 (Homo sapiens) (UniProt Q99873)
Experiment: human PRMT1 activity-probe blockers – biochemical, fluorescence polarization, primary screen (AID 652257)
Details: recombinant PRMT1, activity-based probe fluorescence polarization; at 2.79 µM; hits give high values

Chain of Protein arginine N-methyltransferase 1 (Homo sapiens) (Q99873 whole entry, looked up): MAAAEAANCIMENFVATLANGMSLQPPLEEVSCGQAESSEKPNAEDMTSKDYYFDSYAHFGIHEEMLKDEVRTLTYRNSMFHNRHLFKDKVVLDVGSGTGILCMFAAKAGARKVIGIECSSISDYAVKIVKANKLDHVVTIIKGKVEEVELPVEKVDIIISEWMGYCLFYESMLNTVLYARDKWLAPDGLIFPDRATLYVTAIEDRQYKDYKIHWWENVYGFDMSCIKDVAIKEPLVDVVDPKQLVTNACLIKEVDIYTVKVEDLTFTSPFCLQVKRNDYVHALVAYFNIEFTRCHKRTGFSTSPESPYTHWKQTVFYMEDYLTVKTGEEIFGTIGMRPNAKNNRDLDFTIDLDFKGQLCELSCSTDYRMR

Structure (SMILES)	inhibition
CC1CCN(C(=O)c2ncn3c2C(=O)N[C@@H](C)C3)CC1	-0.43%
CCOC(=O)c1cc2c(ccn2C)n1CC(=O)N1CCC(C)CC1	1.01%
COc1ccc(Cl)cc1-n1c(=S)sc2c(=O)n(-c3ccc(F)cc3)c(SCC(=O)O)nc21	4.71%
CCOc1ccc(NC(=O)CSc2nc3c(c(=O)n2-c2ccccc2OC)SCC3)cc1	5.66%
Cc1ccc(OS(=O)(=O)c2ccc(-c3csc(C)n3)s2)c(C)c1	27.8% (active)
Cc1cc(C)cc(C(=O)N2CCN=C2SCc2ccc([N+](=O)[O-])cc2)c1	-6.78%
CC(NC(=O)CSc1nc2c(cc1C#N)CN(C)CC2)c1ccccc1 (centres undefined)	37.7% (active)
CN(C)c1ccc(C(CC(=O)O)C(=O)O)cc1 (centres undefined)	39.2% (active)
COC(=O)C12C=C3CC(c4ccccc4)=C3C(=O)N1Cc1[nH]c3ccccc3c1C2 (centres undefined)	-2.05%
O=C(/C=C/c1cccc(C(F)(F)F)c1)N1CCN(c2ccccn2)CC1	3.3%
O=C(NC1CCCCN(Cc2ccc(Cl)cc2)C1=O)c1ccc(Br)cc1 (centres undefined)	-6.45%
Cc1cccc2cc3c(N)c(C(=O)N4CCCc5ccccc54)sc3nc12	38% (active)
CCN(CC)c1ccc2oc(=O)c(C)nc2c1	46.6% (active)
CSc1cccc(NC(=O)CN2C(=O)COc3ccc(S(=O)(=O)N4CCOCC4)cc32)c1	-1.34%
CC(C)CNS(=O)(=O)CC1NCCc2ccccc21 (centres undefined)	4.3%
N/C(=N\OC(=O)CCc1ccccc1)c1cccnc1	0.81%
CN(C)Cc1cn(-c2ccc(-c3noc4c3C(=O)N(CC(=O)N3CCOCC3)CC4)cc2)nn1	3.49%
CCOc1ccc(S(=O)(=O)N2CCC(C(=O)NCC(=O)Nc3cccc(Cl)c3C)CC2)cc1	-4.55%
c1cncc(CNc2ccnc(-c3ccc4c(c3)OCO4)n2)c1	-4.36%
O=C(Nc1cccc(F)c1)c1coc(=O)c(Br)c1	5.43%
COc1ccc(C2CC=C(C(=O)O)C(c3ccccc3F)N2S(=O)(=O)c2ccc(C)cc2)cc1OC (centres undefined)	-1.02%
CC(=O)N1CC[n+]2c(-c3ccc([N+](=O)[O-])cc3)csc21	52.3% (active)
CC(C)(C)NC(=O)CSC(=Nc1ccccc1F)NC#N	8.54%
Cn1sc(=O)c2cc(S(=O)(=O)NC3CC3)ccc21	36.8% (active)
Cc1cccc(C)c1NC(=O)N1CC(C)OC(C)C1 (centres undefined)	1.08%
CCOc1ccc(Oc2c(Cl)cnn(-c3ccc(C)cc3)c2=O)cc1	-1.68%
CN(C)C(CNC(=O)CCCOc1ccccc1)c1ccco1 (centres undefined)	-0.86%

Structure (SMILES)	inhibition
CSc1c(SCc2ccccc2)cnn(Cc2ccccc2)c1=O	42.6% (active)
CCOc1ccc(-c2n[nH]c(=S)n2/N=C/c2cc3c(cc2[N+](=O)[O-])OCO3)cc1	-0.65%
Cc1ccc(OCC(=O)Nc2ccc(C(=O)O)cc2NC(=O)COc2ccc(C)c(C)c2)cc1C	-0.54%
CCN1C(=O)N[C@@H]2C[C@H](C(=O)N3CCCC3)[C@H](C)[C@H](c3ccccc3)C[C@@H]21	-4.4%
COc1ccc(CCN2C(=O)CC(N3CCC(C(N)=O)CC3)C2=O)cc1OC (centres undefined)	39.3% (active)
CCC(=O)N(Cc1cc2ccccc2[nH]c1=O)c1ccc(OC)cc1	1.11%
S=c1[nH]nc2c3c4c(sc3ncn12)CCCC4	40.6% (active)
Cc1ccccc1-n1c(SCC(=O)Nc2cccc3ccccc23)nc(O)cc1=O	27.6% (active)
Cc1ccc(-n2c(SCC(=O)Nc3cccc4ccccc34)nnc2-c2ccco2)cc1	1.53%
CC(=O)N1CCCc2cc(S(=O)(=O)N3CCCC(C(=O)N4CCN(c5cccc(Cl)c5)CC4)C3)ccc21 (centres undefined)	-1.42%
CN1C(=O)C(Br)(Br)CC1c1cccnc1 (centres undefined)	1.18%
CC(=O)N1CCOc2ccc(S(=O)(=O)N3CCC(C(=O)Nc4ccccc4F)CC3)cc21	-0.05%
COCCn1c(SCC(=O)Nc2cc(Cl)ccc2OC)nc2c(c1=O)SC(C)C2 (centres undefined)	-2%
N#C/C(=C/c1ccc(N2CCCCC2)o1)C(=O)NCCc1c[nH]c2ccccc12	-51.4%
COC(=O)c1ccc(Cc2ccccc2)o1	-1.95%
COc1ccc(CN2CCN(Cc3cn(C)nc3-c3ccccc3)CC2CCO)c(C)c1C (centres undefined)	0.32%
CCOC(=O)c1cccc(NC(=O)CN(C)S(=O)(=O)c2ccc(-c3cocn3)s2)c1	-6.43%
CCOC(=O)c1ccc(N2C(=O)CC(N3CCN(C(=O)c4ccccc4)CC3)C2=O)cc1 (centres undefined)	-1.22%
COc1nc(NCc2ccc(Cl)cc2)nc(OC)n1	-0.93%
Cc1nnc(SCC(=O)NC2CCCC2)s1	-0.7%
COc1ccc(CN2C(=O)N3Cc4cc(OC)ccc4C3CS2(=O)=O)cc1 (centres undefined)	3.9%
O=C(NCc1ccco1)C1CCCN(S(=O)(=O)c2ccc(Cl)s2)C1 (centres undefined)	-5.05%
Cc1nc2ccc(S(=O)(=O)NCC(=O)NCCN3CCCCC3C)cc2s1 (centres undefined)	-0.17%
CCOC(=O)C(C)n1nc(-c2ccccc2)c2ccccc2c1=O (centres undefined)	-2.85%
Cc1c(NS(=O)(=O)c2cc(C(=O)NCCc3ccc(F)cc3)cc(Cl)c2Cl)c(=O)n(-c2ccccc2)n1C	-3.45%
O=C(CSc1nc2ccccc2s1)N=Nc1c(O)[nH]c2ccccc12	2.56%
Nc1[nH]c(/C=C2/CCCCC2n2[nH]c(=O)n(-c3ccccc3)c2=O)c(Cc2ccccc2)[n+]1Cc1ccccc1 (centres undefined)	-2.27%
